Paper PMC11574364

Legend:
Assay in all cases: protein domain microarray probed with biotinylated miRNA; Domain array: 20 mM Tris-HCl pH 7.4, 200 mM KCl, 0.2 mM EDTA, 0.05% NP40, 2 ug/ul heparin, overnight 4 C. ORF array: PBS pH 7.0 with RNase inhibitor, 100 ng RNA; high values mean tight binding
Conditions in all cases: ssRNA
PSF = biological target: T1, PSF (Homo sapiens, UniProt P23246)
T1 sequence: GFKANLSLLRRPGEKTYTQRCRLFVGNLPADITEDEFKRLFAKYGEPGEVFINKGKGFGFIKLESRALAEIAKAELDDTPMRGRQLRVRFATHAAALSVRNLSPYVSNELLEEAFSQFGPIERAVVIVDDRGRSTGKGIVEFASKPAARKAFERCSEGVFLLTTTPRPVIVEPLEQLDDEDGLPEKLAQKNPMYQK

ADAR(1) = biological target: T2, ADAR(1) (Homo sapiens, UniProt P55265)
T2 sequence: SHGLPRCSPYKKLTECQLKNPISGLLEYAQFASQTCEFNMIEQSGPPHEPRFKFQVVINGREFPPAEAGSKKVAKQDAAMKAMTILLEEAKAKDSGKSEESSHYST

RKHD1 = biological target: T3, RKHD1 (Homo sapiens, UniProt Q86XN8)
T3 sequence: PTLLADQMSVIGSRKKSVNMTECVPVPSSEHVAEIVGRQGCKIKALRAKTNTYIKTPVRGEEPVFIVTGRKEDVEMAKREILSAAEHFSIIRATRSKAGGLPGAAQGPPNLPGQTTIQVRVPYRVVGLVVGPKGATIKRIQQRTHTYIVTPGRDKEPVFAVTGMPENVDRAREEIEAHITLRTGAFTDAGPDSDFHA

ANKRD17 = biological target: T4, ANKRD17 (Homo sapiens, UniProt O75179)
T4 sequence: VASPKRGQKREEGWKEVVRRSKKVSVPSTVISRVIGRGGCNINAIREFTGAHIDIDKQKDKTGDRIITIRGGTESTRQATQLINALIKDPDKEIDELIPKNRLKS

RBMS3 = biological target: T5, RBMS3 (Homo sapiens, UniProt Q6XE24)
T5 sequence: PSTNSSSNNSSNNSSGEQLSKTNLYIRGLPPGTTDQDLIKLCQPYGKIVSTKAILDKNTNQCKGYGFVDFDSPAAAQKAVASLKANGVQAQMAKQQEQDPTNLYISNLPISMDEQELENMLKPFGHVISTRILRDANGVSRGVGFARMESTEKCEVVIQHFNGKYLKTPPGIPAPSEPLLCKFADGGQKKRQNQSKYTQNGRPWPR

YTHDC2 = biological target: T6, YTHDC2 (Homo sapiens, UniProt Q9H6S0)
T6 sequence: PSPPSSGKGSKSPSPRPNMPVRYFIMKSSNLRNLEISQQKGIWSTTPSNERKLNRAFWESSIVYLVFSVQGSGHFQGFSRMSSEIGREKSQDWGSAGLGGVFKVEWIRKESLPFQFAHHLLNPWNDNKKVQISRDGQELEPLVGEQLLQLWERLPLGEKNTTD

VIGILIN(11-14) = VIGILIN(11-14) (Homo sapiens, UniProt Q00341)
RBM20 = biological target: T7, RBM20 (Homo sapiens, UniProt Q5T481)
T7 sequence: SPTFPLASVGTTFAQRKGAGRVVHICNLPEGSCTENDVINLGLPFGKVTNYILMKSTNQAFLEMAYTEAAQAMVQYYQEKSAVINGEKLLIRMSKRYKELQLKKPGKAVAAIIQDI

SAFB1 = SAFB1 (Homo sapiens, UniProt Q15424)
RNPC3(1) = biological target: T8, RNPC3(1) (Homo sapiens, UniProt Q96LT9)
T8 sequence: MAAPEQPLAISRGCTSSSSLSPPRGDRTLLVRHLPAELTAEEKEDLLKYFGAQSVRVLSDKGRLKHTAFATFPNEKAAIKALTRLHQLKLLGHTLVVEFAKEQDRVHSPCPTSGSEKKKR

RBM12(3) = biological target: T9, RBM12(3) (Homo sapiens, UniProt Q9NTZ6)
T9 sequence: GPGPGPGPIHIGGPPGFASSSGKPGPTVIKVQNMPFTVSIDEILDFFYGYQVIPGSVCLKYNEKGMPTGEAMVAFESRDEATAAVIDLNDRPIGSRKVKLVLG

RBM41 = biological target: T10, RBM41 (Homo sapiens, UniProt Q96IZ5)
T10 sequence: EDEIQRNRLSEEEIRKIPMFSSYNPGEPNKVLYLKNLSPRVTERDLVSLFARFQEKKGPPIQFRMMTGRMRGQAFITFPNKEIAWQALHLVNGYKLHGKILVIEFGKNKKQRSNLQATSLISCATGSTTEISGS

RBM15 = biological target: T11, RBM15 (Homo sapiens, UniProt Q96T37)
T11 sequence: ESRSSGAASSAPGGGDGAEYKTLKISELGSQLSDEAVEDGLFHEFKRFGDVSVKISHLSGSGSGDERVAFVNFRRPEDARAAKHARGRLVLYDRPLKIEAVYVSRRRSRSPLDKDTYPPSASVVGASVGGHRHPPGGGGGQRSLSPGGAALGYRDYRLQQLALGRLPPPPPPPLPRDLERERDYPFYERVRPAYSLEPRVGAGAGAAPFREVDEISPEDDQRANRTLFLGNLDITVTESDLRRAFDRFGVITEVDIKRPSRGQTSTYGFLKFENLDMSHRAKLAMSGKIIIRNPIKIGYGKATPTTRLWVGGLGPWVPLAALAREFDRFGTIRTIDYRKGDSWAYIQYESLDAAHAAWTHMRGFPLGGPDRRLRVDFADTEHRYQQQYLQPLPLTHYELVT

ASCC1 = ASCC1 (Homo sapiens, UniProt Q8N9N2)
TDRKH(1-2) = biological target: T12, TDRKH(1-2) (Homo sapiens, UniProt Q9Y2W6)
T12 sequence: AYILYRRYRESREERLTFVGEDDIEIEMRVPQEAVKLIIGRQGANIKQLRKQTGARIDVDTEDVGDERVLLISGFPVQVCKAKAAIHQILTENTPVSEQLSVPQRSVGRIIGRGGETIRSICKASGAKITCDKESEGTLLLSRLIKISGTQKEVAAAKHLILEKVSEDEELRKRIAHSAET

RBMS1 = biological target: T13, RBMS1 (Homo sapiens, UniProt P29558)
T13 sequence: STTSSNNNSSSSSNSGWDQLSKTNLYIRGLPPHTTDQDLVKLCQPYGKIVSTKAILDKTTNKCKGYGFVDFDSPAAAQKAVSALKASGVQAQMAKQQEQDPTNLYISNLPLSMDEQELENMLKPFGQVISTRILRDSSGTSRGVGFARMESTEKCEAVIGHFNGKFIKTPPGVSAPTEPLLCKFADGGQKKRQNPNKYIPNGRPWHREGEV

RBM15B = biological target: T14, RBM15B (Homo sapiens, UniProt Q8NDT2)
T14 sequence: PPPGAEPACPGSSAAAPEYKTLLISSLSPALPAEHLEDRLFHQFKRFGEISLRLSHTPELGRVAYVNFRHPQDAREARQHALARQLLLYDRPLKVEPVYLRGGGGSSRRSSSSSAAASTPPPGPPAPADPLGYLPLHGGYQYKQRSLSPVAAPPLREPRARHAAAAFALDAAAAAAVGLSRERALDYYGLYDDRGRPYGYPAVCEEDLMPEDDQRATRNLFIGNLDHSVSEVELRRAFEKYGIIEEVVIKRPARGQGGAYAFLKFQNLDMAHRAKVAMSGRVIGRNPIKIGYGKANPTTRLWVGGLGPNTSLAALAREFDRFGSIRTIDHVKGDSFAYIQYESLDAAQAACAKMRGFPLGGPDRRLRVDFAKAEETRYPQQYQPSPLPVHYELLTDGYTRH

RBMY1C = RBMY1C (Homo sapiens, UniProt P0DJD4)
SF1 = biological target: T15, SF1 (Homo sapiens, UniProt Q15637)
T15 sequence: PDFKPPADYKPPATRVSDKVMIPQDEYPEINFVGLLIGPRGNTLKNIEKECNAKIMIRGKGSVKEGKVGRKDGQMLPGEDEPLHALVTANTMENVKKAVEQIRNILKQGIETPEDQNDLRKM

THOC4 = THOC4 (Homo sapiens, UniProt Q86V81)

ASCC1, sequence (Q8N9N2 79-168): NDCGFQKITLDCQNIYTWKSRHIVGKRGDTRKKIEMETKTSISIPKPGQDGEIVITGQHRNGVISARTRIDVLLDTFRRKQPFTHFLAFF
SAFB1, sequence (Q15424 380-500): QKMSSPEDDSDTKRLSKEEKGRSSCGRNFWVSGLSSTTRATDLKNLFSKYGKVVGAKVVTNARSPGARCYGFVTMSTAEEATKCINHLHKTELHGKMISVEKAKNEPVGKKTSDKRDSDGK
VIGILIN(11-14), sequence (Q00341 861-1229): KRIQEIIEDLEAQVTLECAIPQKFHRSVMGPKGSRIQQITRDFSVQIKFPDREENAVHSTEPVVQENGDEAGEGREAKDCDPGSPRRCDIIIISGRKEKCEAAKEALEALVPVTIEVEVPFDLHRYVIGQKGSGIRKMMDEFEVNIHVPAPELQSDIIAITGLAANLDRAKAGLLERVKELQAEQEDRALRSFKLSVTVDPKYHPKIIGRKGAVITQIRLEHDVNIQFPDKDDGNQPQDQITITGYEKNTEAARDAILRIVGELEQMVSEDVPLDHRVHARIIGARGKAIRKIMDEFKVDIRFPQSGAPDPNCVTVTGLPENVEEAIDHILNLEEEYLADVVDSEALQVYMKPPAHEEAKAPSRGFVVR
RBMY1C, sequence (P0DJD4 1-110): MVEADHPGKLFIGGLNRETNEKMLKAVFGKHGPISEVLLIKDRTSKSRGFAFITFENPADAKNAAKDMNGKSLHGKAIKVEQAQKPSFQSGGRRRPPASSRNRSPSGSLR

Sequence | binding signal (PSF) | binding signal (ADAR(1)) | binding signal (RKHD1) | binding signal (ANKRD17) | binding signal (RBMS3) | binding signal (YTHDC2) | binding signal (VIGILIN(11-14)) | binding signal (RBM20) | binding signal (SAFB1) | binding signal (RNPC3(1)) | binding signal (RBM12(3)) | binding signal (RBM41) | binding signal (RBM15) | binding signal (ASCC1) | binding signal (TDRKH(1-2)) | binding signal (RBMS1) | binding signal (RBM15B) | binding signal (RBMY1C) | binding signal (SF1) | binding signal (THOC4)
UGAGGUAGUAGGUUGUAUGGUU | 837 ± 12.7 fluorescence intensity | 27.9 ± 1.27 fluorescence intensity | 1910 ± 204 fluorescence intensity | 51.9 ± 4.92 fluorescence intensity | 363 ± 14.3 fluorescence intensity | 143 ± 6.97 fluorescence intensity | 911 ± 66.7 fluorescence intensity | 53.6 ± 5.51 fluorescence intensity | 299 ± 26.8 fluorescence intensity | 192 ± 55.7 fluorescence intensity | 35.9 ± 0.728 fluorescence intensity | 350 ± 12.9 fluorescence intensity | 537 ± 29.7 fluorescence intensity | 22.5 ± 1.64 fluorescence intensity | 45.7 ± 2.46 fluorescence intensity | 316 ± 53.1 fluorescence intensity | 309 ± 16.6 fluorescence intensity | 1200 ± 27.5 fluorescence intensity | 24.7 ± 4.35 fluorescence intensity | 91.8 ± 21.8 fluorescence intensity
UGAGGUAGUAGGUUGUAUAGUU | 265 ± 6.17 fluorescence intensity |  | 1260 ± 32.7 fluorescence intensity | 26 ± 1.62 fluorescence intensity | 86.8 ± 4.41 fluorescence intensity | 27.7 ± 2.35 fluorescence intensity | 145 ± 5.55 fluorescence intensity |  | 94.4 ± 9.54 fluorescence intensity | 38.5 ± 11.8 fluorescence intensity |  | 45.9 ± 18.9 fluorescence intensity | 82.1 ± 15.2 fluorescence intensity |  |  | 78.2 ± 3.38 fluorescence intensity | 42.7 ± 8.55 fluorescence intensity | 643 ± 42.4 fluorescence intensity |  | 
AGAGGUAGUAGGUUGCAUAGUU | 905 ± 13.5 fluorescence intensity | 20.7 ± 1.3 fluorescence intensity | 2940 ± 199 fluorescence intensity | 36.4 ± 1.75 fluorescence intensity | 410 ± 20.1 fluorescence intensity | 114 ± 5.32 fluorescence intensity | 285 ± 6.8 fluorescence intensity | 39.7 ± 5.85 fluorescence intensity | 280 ± 28.4 fluorescence intensity | 201 ± 18.2 fluorescence intensity | 26.4 ± 4.72 fluorescence intensity | 818 ± 64.1 fluorescence intensity | 525 ± 1.24 fluorescence intensity | 24.9 ± 3.57 fluorescence intensity | 29.6 ± 0.502 fluorescence intensity | 365.1 ± 1.24 fluorescence intensity | 242 ± 10.9 fluorescence intensity | 1860 ± 11.9 fluorescence intensity |  | 49.2 ± 7.5 fluorescence intensity
UGAGGUAGUAGGUUGUGUGGUU | 1020 ± 15.7 fluorescence intensity | 30.1 ± 1.12 fluorescence intensity | 1570 ± 135 fluorescence intensity | 94.6 ± 8.68 fluorescence intensity | 564 ± 40.7 fluorescence intensity | 156 ± 16.8 fluorescence intensity | 968 ± 111 fluorescence intensity | 66.7 ± 5.15 fluorescence intensity | 633 ± 29.4 fluorescence intensity | 391 ± 55.5 fluorescence intensity | 44.9 ± 5.61 fluorescence intensity | 435 ± 24.3 fluorescence intensity | 501 ± 99.1 fluorescence intensity | 45.53 ± 0.0141 fluorescence intensity | 93.1 ± 19.1 fluorescence intensity | 341 ± 18.8 fluorescence intensity | 268 ± 141 fluorescence intensity | 1360 ± 26.2 fluorescence intensity | 24.25 ± 0.205 fluorescence intensity | 133 ± 30 fluorescence intensity
UAGCUUAUCAGACUGAUGUUGA |  |  | 977 ± 62.8 fluorescence intensity |  | 45.1 ± 0.672 fluorescence intensity |  |  |  | 37.5 ± 1.2 fluorescence intensity |  |  |  | 134 ± 18.6 fluorescence intensity |  |  | 29.7 ± 0.537 fluorescence intensity | 30.7 ± 4.65 fluorescence intensity | 371 ± 23 fluorescence intensity |  | 
CAGUGCAAUGAUGAAAGGGCAU | 80.6 ± 13.1 fluorescence intensity |  | 1330 ± 109 fluorescence intensity | 37 ± 2.43 fluorescence intensity | 211.2 ± 1.16 fluorescence intensity | 65.2 ± 5.22 fluorescence intensity | 287 ± 28.5 fluorescence intensity | 34.77 ± 0.255 fluorescence intensity | 228 ± 31.6 fluorescence intensity | 61.8 ± 4.94 fluorescence intensity | 27.1 ± 4.43 fluorescence intensity | 284 ± 7.83 fluorescence intensity | 315.16 ± 0.212 fluorescence intensity |  | 40.4 ± 7.05 fluorescence intensity | 166 ± 3.01 fluorescence intensity | 128 ± 12.3 fluorescence intensity | 1150 ± 31.6 fluorescence intensity | 107.4 ± 0.728 fluorescence intensity | 40.5 ± 0.424 fluorescence intensity
